The whole screen tested about 400,000 compounds, of which about 13,000 (3.2%) were called active. Where a call stands in place of a potency, no number is given. Not shown: some 18% with an inconclusive outcome. The sample holds actives, similar compounds and a random draw of the others, so the mix is not that of the screen. Calls come from the whole dose curve; as a rule, active = well fitted cell-killing curve with a large enough effect; inconclusive = small, poorly fitted or top-dose-only effect, or effect the other way; inactive = flat fitted curve, though single readings scatter.
experiment: qHTS assay for MDR1-selective chemotherapeutics: Primary screen using the drug-selected MDR subline cells KB-V1; conditions: KB-V1 MDR cells viability, CellTiter-Glo, 72 h; series mostly up to 46.1 µM; note: nearly all actives have a fitted effect of over 60% in size
Procedure, shortened: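 qHTS viability screen in drug-selected KB-V1 MDR cells: 72 h compound treatment at 37 degrees C, ATP luminescence end point.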
Potency is the fitted concentration of half-maximal effect.

SMILES	Potency
CC(C)(C)c1ccc(C(=O)C[N+]2(C)CCCc3ccccc32)cc1 (configuration not stated)	inactive
CCOC1=C2CN(S(=O)(=O)c3ccc(C)cc3)[C@H](c3cccs3)C[C@H]2[C@H]2C(=O)N(c3ccccc3)C(=O)[C@H]2C1	inactive
CCc1nc2c(OCc3cccc(OC)c3)cccn2c1N(C)C(=O)C(C)C	inactive
NC(=O)Nc1ccc(/C=C/c2ccnc3ccccc23)cc1	inactive
COc1ccc2[nH]c(=S)cc(C)c2c1	14.6 µM (active)
Cc1cccc(-n2c(=O)c3c(C)c(C)sc3n(CC(N)=O)c2=O)c1	inactive
Cc1c(NS(=O)(=O)c2cccc(C(=O)Nc3ccc(SC(F)F)cc3)c2)c(=O)n(-c2ccccc2)n1C	5.17 µM (active)
O=C(NCc1cccnc1)c1ccc2nc([C@@H]3O[C@H](CO)[C@H](O)[C@H](O)[C@H]3O)[nH]c2c1	inactive
COc1ccc(CC(=O)Nc2ccc3c(c2)CCC3)cc1S(=O)(=O)N1CCOCC1	inactive
CCOC(=O)c1c(NC(=O)CSc2nnc(Cc3csc(N)n3)n2C)sc(C)c1C	inactive
Cc1cc(NC(=O)CSc2nnc(-c3ccco3)n2N)no1	inactive
COc1ccc(/C=C/C(=O)Nc2ccc3c(c2)OCCO3)cc1OC	20.6 µM (active)
COc1ccc(-c2noc(CSc3nnc(-c4ccccc4)n3-c3ccc(F)cc3)n2)c(OC)c1	inactive
CC(C)NC(=O)N1Cc2cc(C(=O)NCC(F)(F)F)nc(-c3cccc(-c4cc5ccccc5o4)c3)c2[C@@H]1CCO	inactive
COc1cc(OC)cc(C(=O)N[C@H](C(=O)OCC(=O)NC(C)c2ccccc2)C(C)C)c1 (some centres not stated)	23.1 µM (active)
C=CCN(CC=C)S(=O)(=O)c1ccc(C(=O)Nc2nc3c(s2)CCc2ccccc2-3)cc1	inactive
CCCN1CCN(C(=O)CCCNC(=O)c2ccc(Cl)cc2)CC1	inactive
O=C(Nc1ccccc1N1CCN(c2ccccc2)CC1)c1cccc(F)c1	11.6 µM (active)
CC(=O)Nc1cnc(-c2ccc(O)cc2C)cn1	inactive
CC1(C(=O)NCc2ccccc2)CSCC(=O)N1CCCN1CCOCC1 (configuration not stated)	inactive
COC(=O)c1c(NC(=O)C2CC(C)=C(C)CC2C(=O)O)sc2c1CCCCC2 (configuration not stated)	inactive
COc1ccc2cc(C(=O)O)n(CC(=O)c3ccccc3)c2c1	inactive
COc1ccc(NS(=O)(=O)c2cc(NC(=O)c3ccc(S(=O)(=O)N(C)C)cc3)ccc2N2CCOCC2)cc1	inactive
O=C(CSc1nnc(-c2cccnc2)n1CCc1ccccc1)NCc1ccccc1	inactive
Cc1c(C(=O)NCc2ccccc2)cnn1-c1ccccc1	inactive

SMILES	Potency
O=C(Nc1ccc2c(c1)OCCO2)C1c2ccccc2OCC(=O)N1Cc1ccccn1 (configuration not stated)	inactive
Cc1ccc(-n2ncc3c(N4CCC(C(N)=O)CC4)ncnc32)cc1	inactive
COc1ccc(-n2c(=O)c3ccccc3n(Cc3ccccc3Cl)c2=O)cc1	inactive
O=C(CSc1nc2ccccc2c(=O)n1CCCO)NC1CC1	inactive
Cc1ccccc1OS(=O)(=O)c1cccc([N+](=O)[O-])c1	inactive
CCn1nccc1C(=O)Nc1ccc(Cl)c(Cl)c1	inactive
Clc1ccccc1CSc1nncn2c1cc1occc12	inactive
COc1cc(C(=O)NNC(=O)c2ccc(S(=O)(=O)N3CCCCC3)cc2)cc(OC)c1OC	inactive
COc1ccc(-n2c(-c3ccc(Cl)cc3)n[nH]c2=S)c(OC)c1	inactive
O=c1c([N+](=O)[O-])cc(C(F)(F)F)cn1Cc1cccc(Cl)c1	18.4 µM (active)
CCCCc1nc2ccc(F)cc2cc1C	inactive
Cn1cnc(S(=O)(=O)N2C[C@@H](O)COC[C@@H]3O[C@H](CC(=O)NC4CCC4)CC[C@H]32)c1	inactive
CC1(C(=O)NS(=O)(=O)c2cccc(F)c2)CCN1C(=O)Cc1ccc(Cl)cc1Cl (configuration not stated)	inactive
O=C(c1cccs1)C1C(c2ccc(Br)cc2)NC(=S)NC1(O)C(F)(F)F (configuration not stated)	20.6 µM (active)
O=C(c1cnn(-c2ccc(F)cc2)c1-n1cccc1)N1CCN(c2ccc(F)cc2)CC1	23.1 µM (active)
COc1cc(OC)c(S(=O)(=O)Nc2ccccc2C(=O)O)cc1S(=O)(=O)Nc1ccccc1C(=O)O	inactive
CN(c1ccccc1)S(=O)(=O)c1cc(C(=O)N2CCN(c3ncccn3)CC2)ccc1Cl	2.91 µM (active)
NC(=O)C1CCN(C(=O)c2cccc(NC(=O)c3nsc4ccccc34)c2)CC1	inactive
O=C(COC(=O)c1ccccc1O)NCc1ccco1	inactive
COc1ccc(S(=O)(=O)N2CCN(CC(=O)N3c4ccccc4CC3C)CC2)cc1OC (configuration not stated)	inactive
COC(=O)c1c(NC(=O)CN(c2ccc(C)c(C)c2)S(C)(=O)=O)sc2c1CCCC2	inactive
Cc1cccc(NC(=O)CN2CCCN(S(=O)(=O)c3ccc(Br)s3)CC2)c1	inactive
CN(C)CCNC(=O)c1ccc(-c2cn3c(-c4ccc(Oc5ccccc5)cc4)cnc3cn2)cc1	inactive
CCOC(=O)c1c(NC(=O)Cc2coc3ccc(CC)cc23)sc2c1CCC2	inactive
OC[C@H]1O[C@@H](c2nc(-c3nc(-c4ccc(F)cc4)no3)cs2)[C@H](O)[C@@H](O)[C@H]1O	inactive

SMILES	Potency
O=C1NC[C@H](CCCCN2C[C@H](Cc3ccc(O)cc3)N(CCc3ccccc3)C(=O)C2=O)N(CCc2ccccc2)C1=O	inactive
COc1cc(OC)c(NC(=O)N2CC3CCCN3c3ccccc32)cc1Cl (configuration not stated)	inactive
CC1Cc2ccccc2N1C(=O)CSc1nnc(-c2ccc(S(=O)(=O)N3CCCC3)cc2)n1C (configuration not stated)	16.4 µM (active)
CCOC(=O)C1CCC(CN(Cc2ccc(OC)cc2)S(=O)(=O)c2ccc(F)c(C(=O)Nc3cc(C)ccc3C)c2)CC1 (configuration not stated)	inactive
CCN(CCCNC(=O)Cn1ncc2c3ccccc3n(C)c2c1=O)Cc1ccccc1	inactive
Cc1cc(C)cc(-n2ccnc2SCC(=O)Nc2nc3ccccc3s2)c1	inactive
CCN(CC(=O)Nc1ccc(OC)cc1)C(=O)c1ccc(Cl)c(S(=O)(=O)N2CCCC2)c1	inactive
OC(CNCC1CCCO1)Cn1c2ccc(Br)cc2c2cc(Br)ccc21 (configuration not stated)	23.1 µM (active)
CCOC(=O)Nc1ccc(NC(=O)OCC)cc1	inactive
COc1ccc(CSc2nc(N3CCOCC3)c3c(c2C#N)CC(C)(C)OC3)cc1	inactive
COc1ccc(CN2C(=O)C(CC(=O)NC3CCCCC3)CC(C(=O)N3CCOCC3)=C2C)cc1 (configuration not stated)	inactive
COc1cc(CNCc2ccc3c(c2)OCO3)c([N+](=O)[O-])cc1OC	inactive
O=C1NC[C@@H](CCCCN2CCN(CCc3ccc(O)cc3)C(=O)C2=O)N(CC2CCCCC2)C1=O	inactive
CC(=O)c1ccc(NC(=O)c2cc(-c3cccs3)on2)cc1	inactive
O=C(O)C1=C(C(=O)O)C2CCC1C2	inactive
Fc1ccc(-c2nnc(CSc3nnc(-c4ccc5c(c4)OCO5)o3)o2)cc1	inactive
COc1cccc(N2CCN(C(=O)CCCCCn3c(=O)[nH]c4ccccc4c3=O)CC2)c1	inactive
Cc1ccc(NC(=O)CC2C(=O)N(Cc3ccccc3)C(=S)N2NC(=O)c2cccc(F)c2)c(C)c1 (configuration not stated)	4.11 µM (active)
CCCN(CCC)C(=S)Nc1cc(C(=O)OC)ccc1C(=O)OC	20.6 µM (active)
O=C(CCc1ccc(S(=O)(=O)N2CCOCC2)cc1)Nc1ccc2ccccc2c1	16.4 µM (active)
Cc1nn(CC(=O)Nc2ccc(N(C)C)cc2)c(C)c1[N+](=O)[O-]	inactive
O=S(=O)(c1ccc2c(c1)OCCO2)N1CCc2ccccc21	inactive
Cc1cccc(NC(=O)c2ccc([N+](=O)[O-])o2)c1	18.4 µM (active)
Cc1cc(C)cc(NS(=O)(=O)c2ccc(F)cc2)c1	inactive
CC(=O)c1cccc(-c2cnc3c(NC=O)cc(-c4cccc(C(=O)N(C)C)c4)cn23)c1	inactive

SMILES	Potency
O=C(NCc1ccc(Cl)cc1)NCc1ccc(Cl)cc1	inactive
CN(C)c1cccc(C(=O)Nc2nc3ccc(S(=O)(=O)NC(C)(C)C)cc3s2)c1	20.6 µM (active)
COc1cc(CNc2ncnc3c2ncn3[C@H]2CN(Cc3cccs3)C[C@@H](CO)O2)cc(OC)c1OC	inactive
CC1(C(=O)Nc2cccc3cccnc23)CCN1C(=O)CCC1CCCC1 (configuration not stated)	inactive
Cc1ccc([C@H]2N[C@]3(CCCN(Cc4ccccc4)C3=O)[C@H]3C(=O)N(Cc4ccccc4)C(=O)[C@@H]23)cc1	inactive
CNC(=O)NC(=O)C(OC(=O)c1cccc(S(=O)(=O)N2CCCCC2)c1)c1ccccc1 (configuration not stated)	23.1 µM (active)
Cc1ccc(OCCSc2nc3ccc(NC(=O)COc4ccc(C)cc4)cc3s2)cc1	inactive
CCCCNC(=O)Cn1c(SCc2cccc(Cl)c2)nc2ccncc21	inactive
COc1ccc(C(=O)N2CCCCC2c2cc(C(=O)Nc3ccc(F)c(Cl)c3)no2)cc1 (configuration not stated)	inactive
CC(C)(C)C(=O)CSc1nc2ccccc2o1	inactive
CCc1nc2onc(C)c2c(=O)n1CC(=O)O	inactive
O=C(N=C1SC2CS(=O)(=O)CC2N1Cc1ccccc1)c1ccccc1 (configuration not stated)	inactive
CCOC(=O)N1CCN(C(c2ccnc3ccccc23)c2nnnn2-c2c(C)cccc2C)CC1 (configuration not stated)	inactive
CC(NC(=O)Cn1cc(C(F)(F)F)cc(Cl)c1=O)c1ccccc1 (configuration not stated)	inactive
CC(NC(=O)c1ccc(N2CCNCC2)c([N+](=O)[O-])c1)C12CC3CC(CC(C3)C1)C2 (configuration not stated)	inactive
COc1ccc(OC)c(NC(=O)CN(C)CCOc2ccc(Br)cc2)c1	inactive
O=C(Cn1nc(C(F)(F)F)c2c1CCC2)NCc1ccc(F)cc1	11.6 µM (active)
O=C1NC[C@H](CCCCN2C[C@H](Cc3ccccc3)N(Cc3ccccc3)C(=O)C2=O)N(CCc2ccc(O)cc2)C1=O	inactive
CCOc1ccc(NC(=O)c2cc3c(=O)n(Cc4cccs4)ccc3nc2C)cc1	inactive
COCCNC(=O)c1ccc2c(c1)N=C(C)c1cc(C)ccc1S2	0.92 µM (active)
Cc1ccc(C(=O)Nc2ncccc2C)cc1S(=O)(=O)N1CCOCC1	inactive
CCC1CCCCN1CCNS(=O)(=O)c1ccc2c(c1)CCN2C(C)=O (configuration not stated)	inactive

From PubChem BioAssay AID1347076 (National Center for Advancing Translational Sciences (NCATS), 2019)
